Reference: PubChem BioAssay AID777 (Sanford-Burnham Center for Chemical Genomics, 2007)
Hit rate of the full screen: of about 96,000 compounds, about 19,000 (20%) were called active. The list is a sample of the results. Values without a mark were called inactive.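 The calls were made as follows: active = blocking of liver enzyme CYP2C9 beyond about 50% at 5 µM (limit read from the data); inactive = the rest.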

Biological target: Cytochrome P450 2C9 (Homo sapiens) (UniProt P11712)
Assay: blockers of cytochrome P450 2C9 activity – biochemical, luminescence, ADME assay, primary screen (AID 777)
Settings: CYP2C9 Supersomes, luciferin-H conversion, at 5 µM, hits give high values

Cytochrome P450 2C9 (Homo sapiens), sequence (P11712 whole entry, looked up): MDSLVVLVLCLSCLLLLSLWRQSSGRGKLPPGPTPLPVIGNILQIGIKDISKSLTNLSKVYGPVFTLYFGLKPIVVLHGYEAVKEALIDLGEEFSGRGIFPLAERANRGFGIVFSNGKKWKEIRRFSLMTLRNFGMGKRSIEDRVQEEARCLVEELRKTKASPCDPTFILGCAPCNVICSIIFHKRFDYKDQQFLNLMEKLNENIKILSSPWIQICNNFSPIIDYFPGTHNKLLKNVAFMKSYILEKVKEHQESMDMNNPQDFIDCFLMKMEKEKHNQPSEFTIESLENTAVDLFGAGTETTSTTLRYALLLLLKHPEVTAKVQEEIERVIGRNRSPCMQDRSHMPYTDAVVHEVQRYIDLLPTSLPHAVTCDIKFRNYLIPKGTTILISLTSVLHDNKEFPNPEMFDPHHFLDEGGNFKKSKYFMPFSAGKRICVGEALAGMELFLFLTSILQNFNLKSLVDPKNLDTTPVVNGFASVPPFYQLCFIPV

| SMILES | inhibition |
| --- | --- |
| S=c1[nH]nc(-c2ccco2)n1/N=C/c1ccc(Br)s1 | -24.6% |
| Fc1ccccc1/C=C1\CCCC2=C1Nc1ncnn1C2c1ccccc1F (stereo not given) | 43.9% |
| COc1ccc(NC(=O)Cn2c(-c3ccc(OC)cc3)cn(-c3ccc(C)cc3)c2=O)cc1 | 10% |
| CCOc1cc(CO)ccc1OCC(=O)N1CCCCC1 | -19.8% |
| O=C(CSc1nnc(-c2cccs2)n1-c1ccccc1)N1CCN(C(=O)c2ccco2)CC1 | 23.6% |
| Cc1ccc(C2CC(c3cccc(C)c3)n3nc(N)nc3N2)cc1 (stereo not given) | 11.1% |
| COc1ccc(CC(=O)Nc2sc(Cc3ccccc3)c(C)c2C(N)=O)cc1 | 20.4% |
| O=C(CCc1ccccc1)NCc1cccnc1 | 15.7% |
| CN(C)c1ccc(/C=C2\NC(=S)N(Cc3ccccc3)C2=O)cc1 | 66.2% (active) |
| Fc1ccc(-n2c(Cc3ccccc3)nnc2SCc2nc(-c3ccc(Cl)cc3)no2)cc1 | 62.6% (active) |
| CN(c1ccccc1)c1ccc(/C=c2\s/c(=C(/C#N)C(=O)C(C)(C)C)n(Cc3ccco3)c2=O)cc1 | 41.9% |
| Cc1nc(NC2=NC(C(=O)Nc3ccc(Cl)cc3)CC(=O)N2)nc2ccccc12 (stereo not given) | 1.6% |
| COc1ccc(-c2nc(SCC(=O)N3CCOCC3)n[nH]2)cc1 | -9.6% |
| CC(C)(C)Cc1nnc(NC(=O)c2cc(-c3ccccc3)nc3ccccc23)s1 | 11.3% |
| Cc1ccc(C)n1C(Cc1ccccc1)C(=O)O (stereo not given) | 28.3% |
| CCNc1nc(N)nc(-c2cc(Cl)ccc2OC)n1 | -0.8% |
| N#Cc1ccc(OCCN2C(=O)NC3(CCSC3)C2=O)cc1 (stereo not given) | -24.2% |
| CC(Sc1sc(=S)sc1SC(C)C(=O)O)C(=O)O (stereo not given) | 10.2% |
| Cc1nc(C)c(C(=O)Nc2cccc(C)c2C)o1 | 1.2% |
| COc1ccc(NC(=O)Nc2ccc3nc(C)c(C)nc3c2)cc1 | 18.7% |
| COc1nc(OC)nc(N(C)CCO)n1 | 3% |
| COc1ccc(C(=O)Nc2nc(-c3ccc(S(=O)(=O)N4CCOCC4)cc3)cs2)cc1 | 62.5% (active) |

| SMILES | inhibition |
| --- | --- |
| O=C(COC(=O)C12CC3CC(CC(C3)C1)C2)NCc1ccco1 | 35.4% |
| O=C(/C=C/c1ccco1)Nc1cccc(-c2nc3ccccc3[nH]2)c1 | 81.3% (active) |
| CC1CCCCN1CC(=O)NCc1ccc2c(c1)OCO2 (stereo not given) | -6.6% |
| Cc1noc(C)c1C(=O)NC(C)c1ccc2c(c1)OCO2 (stereo not given) | 32.6% |
| COc1ccc(C(C)=O)cc1COC(=O)Cn1cnc2ccccc2c1=O | 41.4% |
| CCOc1cccc(-c2nn3c(-c4ccccn4)nnc3s2)c1 | 23.2% |
| C=CCn1c(SCc2c(C(=O)OC)sc(N)c2C(=O)OC)nnc1-c1ccc(Cl)cc1 | 79% (active) |
| O=C(c1cccc(S(=O)(=O)N2CCOCC2)c1)N1CCOCC1 | -6.1% |
| CCN=C1SC(CC(=O)Nc2ccc(C)cc2)C(=O)N1CC (stereo not given) | -8.7% |
| O=C(Oc1ccc([N+](=O)[O-])cc1)c1ccc2ccccc2n1 | -28.9% |
| O=S(=O)(NCc1ccccn1)c1ccc(Br)s1 | -3.5% |
| CC1(C)CC(=O)C=C(NCCN2CCNCC2)C1 | -8.1% |
| Cc1cc(NC(=O)c2cccc(N3C(=O)CCC3=O)c2)no1 | 3.5% |
| COc1ccc(/C=N/Nc2nc3ccccc3o2)cc1OC | -48.5% |
| CC(C)(C)n1nnc(CCc2nnn(C(C)(C)C)n2)n1 | 3.2% |
| COC(=O)c1ccc(OC(=O)c2nn(C)cc2Cl)c(OC)c1 | 58.9% (active) |
| CC(=O)Nc1ccc(S(=O)(=O)N2CCN(C3CCCCCCC3)CC2)cc1 | 40.3% |
| COc1ccccc1C1C2=C(COC2=O)Nc2cc3c(cc21)OCO3 (stereo not given) | 28.2% |
| Cc1n[nH]c(=O)n1-c1ccc(Oc2ccccc2)cc1 | 0.7% |
| CCSc1nc(=S)n(CC)c(C)c1C(C)=O | -26.9% |
| c1ccc2c(CSCc3nc4ccccc4[nH]3)cccc2c1 | 85.1% (active) |
| CCc1nc2ccccc2n(CCOCCOCCn2c(=O)c(CC)nc3ccccc32)c1=O | 24.5% |

| SMILES | inhibition |
| --- | --- |
| COc1ccc(-n2nnnc2SCc2nc(N)nc(N3CCOCC3)n2)cc1 | 35.6% |
| CCOC(=O)c1cccc(NC(=O)CCc2c(C)nc3ncnn3c2C)c1 | 15.2% |
| CC(C)OC(=O)c1cc(NC(=O)C2C3CCC(O3)C2C(=O)O)cc(C(=O)OC(C)C)c1 (stereo not given) | 79.4% (active) |
| COc1ccc2nc(SCC(=O)Nc3c(C)cc(C)cc3C)[nH]c2c1 | 81.5% (active) |
| COC(=O)c1ccccc1NC(=O)c1ccccc1NS(C)(=O)=O | 80.6% (active) |
| CC1(C)CC(=O)C=C(NCCCNC2CCCCC2)C1 | 1% |
| CC(C)=C(NC(=O)c1ccco1)C(=O)NCCc1nc2ccccc2[nH]1 | -29.7% |
| Cc1cc2nnc(SCC(=O)N3CCN(c4ccccc4)CC3)n2c(N)n1 | 7.8% |
| CCN(CC)C(=O)N1CCN(C(=O)c2ccc(C)cn2)CC1 | -1% |
| O=C(Nc1ccc(NC(=O)c2cccs2)cn1)c1ccco1 | 23.5% |
| O=S(=O)(/C=C/c1ccccc1)NCCc1ccccn1 | -35.1% |
| O=C(C(NS(=O)(=O)c1cccc2nsnc12)c1ccccc1)N1CCN(c2ccccn2)CC1 (stereo not given) | 78.6% (active) |
| CCOC(=O)C1=C(C)N=c2s/c(=C\C(=O)OC)c(=O)n2C1c1ccc(OC)cc1 (stereo not given) | 6.6% |
| O=C(CSc1nnc(Cc2ccccc2)n1-c1ccccc1)N1CCOCC1 | 3.8% |
| CCn1c(C)nc2c1C(=O)c1ccccc1C2=O | -0.9% |
| CCOC(=O)c1cc(C)sc1NC(=O)C1CCC1 | 42.3% |
| Cc1[nH]n(-c2cccc(Cl)c2)c(=O)c1/C=N/n1c(C)nc2ccccc2c1=O | 70.7% (active) |
| Cc1ccc(N(CC(O)CN2CCCC2)S(=O)(=O)c2ccccc2)cc1 (stereo not given) | 27.2% |
| CCN(CC)C(=O)CSc1nc2ccccc2n1CC(=O)N1CCN(c2ccccc2OC)CC1 | 51.4% (active) |
| CCOC(=O)c1ccccc1NC(=O)CC1Nc2ccccc2NC1=O (stereo not given) | 29.5% |
| Cc1c(C#N)c2ncn(CC#N)c(=O)c2n1-c1ccccc1 | -15.9% |
